Source: the supplement of paper PMC7411054

What was measured:
Test in all cases: phenotypically active (imaging signature differs from DMSO and reproducible) at any of 0.3-9 uM (binary (1 = active, 0 = inactive)); higher = active
Details in all cases: treatment time: 24 h
A549-ACTB-RAB5A = system: A549-ACTB-RAB5A
Outline: (§1)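 Live-cell features were measured per well and normalised to solvent control wells after fifteen gene-edited A549, HepG2 and WPMY1 reporter lines had been treated for 24 h at 0.3, 1, 3 or 9 µM in four wells each. A condition was deviating when ≥3 of 4 wells sat beyond the 95th percentile of control Euclidean distances. It was reproducible when the median replicate Pearson correlation exceeded the 95th percentile of non-replicates. Phenotypic activity demanded both.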

A549-CANX-COX4 = system: A549-CANX-COX4
Outline: as §1

A549-GM130-SQSTM1 = system: A549-GM130-SQSTM1
Outline: as §1

A549-TP53BP1-CLTA = system: A549-TP53BP1-CLTA
Outline: as §1

A549-TUBA1B-RELA = system: A549-TUBA1B-RELA
Outline: as §1

HepG2-ACTB-RAB5A = system: HepG2-ACTB-RAB5A
Outline: as §1

HepG2-CANX-COX4 = system: HepG2-CANX-COX4
Outline: as §1

HepG2-GM130-SQSTM1 = system: HepG2-GM130-SQSTM1
Outline: as §1

HepG2-TP53BP1-CLTA = system: HepG2-TP53BP1-CLTA
Outline: as §1

HepG2-TUBA1B-RELA = system: HepG2-TUBA1B-RELA
Outline: as §1

WPMY1-ACTB-RAB5A = system: WPMY1-ACTB-RAB5A
Outline: as §1

WPMY1-CANX-COX4 = system: WPMY1-CANX-COX4
Outline: as §1

WPMY1-GM130-SQSTM1 = system: WPMY1-GM130-SQSTM1
Outline: as §1

WPMY1-TP53BP1-CLTA = system: WPMY1-TP53BP1-CLTA
Outline: as §1

WPMY1-TUBA1B-RELA = system: WPMY1-TUBA1B-RELA
Outline: as §1

Measured: phenotypically active

CCN[C@H]1C[C@H](C)S(=O)(=O)c2sc(S(N)(=O)=O)cc21 [dorzolamide]
inactive: A549-ACTB-RAB5A 0 | A549-CANX-COX4 0 | A549-GM130-SQSTM1 0 | A549-TP53BP1-CLTA 0 | A549-TUBA1B-RELA 0 | HepG2-ACTB-RAB5A 0 | HepG2-CANX-COX4 0 | HepG2-GM130-SQSTM1 0 | HepG2-TP53BP1-CLTA 0 | HepG2-TUBA1B-RELA 0 | WPMY1-ACTB-RAB5A 0 | WPMY1-CANX-COX4 0 | WPMY1-GM130-SQSTM1 0 | WPMY1-TP53BP1-CLTA 0 | WPMY1-TUBA1B-RELA 0

CNCC[C@@H](Oc1ccccc1C)c1ccccc1 [atomoxetine]
inactive: A549-ACTB-RAB5A 0 | A549-CANX-COX4 0 | A549-GM130-SQSTM1 0 | A549-TP53BP1-CLTA 0 | A549-TUBA1B-RELA 0 | HepG2-ACTB-RAB5A 0 | HepG2-CANX-COX4 0 | HepG2-GM130-SQSTM1 0 | HepG2-TP53BP1-CLTA 0 | HepG2-TUBA1B-RELA 0 | WPMY1-ACTB-RAB5A 0 | WPMY1-CANX-COX4 0 | WPMY1-GM130-SQSTM1 0 | WPMY1-TP53BP1-CLTA 0 | WPMY1-TUBA1B-RELA 0

CC1(COc2ccc(CC3SC(=O)NC3=O)cc2)CCCCC1 (stereo not given) [Ciglitazone]
inactive: A549-ACTB-RAB5A 0 | A549-CANX-COX4 0 | A549-GM130-SQSTM1 0 | A549-TP53BP1-CLTA 0 | A549-TUBA1B-RELA 0 | HepG2-ACTB-RAB5A 0 | HepG2-CANX-COX4 0 | HepG2-GM130-SQSTM1 0 | HepG2-TP53BP1-CLTA 0 | HepG2-TUBA1B-RELA 0 | WPMY1-ACTB-RAB5A 0 | WPMY1-CANX-COX4 0 | WPMY1-GM130-SQSTM1 0 | WPMY1-TP53BP1-CLTA 0 | WPMY1-TUBA1B-RELA 0

OC[C@H]1O[C@@H](Oc2ccc(O)cc2)[C@H](O)[C@@H](O)[C@@H]1O [Arbutin]
inactive: A549-ACTB-RAB5A 0 | A549-CANX-COX4 0 | A549-GM130-SQSTM1 0 | A549-TP53BP1-CLTA 0 | A549-TUBA1B-RELA 0 | HepG2-ACTB-RAB5A 0 | HepG2-CANX-COX4 0 | HepG2-GM130-SQSTM1 0 | HepG2-TP53BP1-CLTA 0 | HepG2-TUBA1B-RELA 0 | WPMY1-ACTB-RAB5A 0 | WPMY1-CANX-COX4 0 | WPMY1-GM130-SQSTM1 0 | WPMY1-TP53BP1-CLTA 0 | WPMY1-TUBA1B-RELA 0

COc1ccc(C2(CNC(=O)c3ccc(NC(=O)c4ccco4)cc3)CCOCC2)cc1
inactive: A549-ACTB-RAB5A 0 | A549-CANX-COX4 0 | A549-GM130-SQSTM1 0 | A549-TP53BP1-CLTA 0 | A549-TUBA1B-RELA 0 | HepG2-ACTB-RAB5A 0 | HepG2-CANX-COX4 0 | HepG2-GM130-SQSTM1 0 | HepG2-TP53BP1-CLTA 0 | HepG2-TUBA1B-RELA 0 | WPMY1-ACTB-RAB5A 0 | WPMY1-CANX-COX4 0 | WPMY1-GM130-SQSTM1 0 | WPMY1-TP53BP1-CLTA 0 | WPMY1-TUBA1B-RELA 0

NCCc1ccc(O)c(O)c1 [dopamine]
inactive: A549-ACTB-RAB5A 0 | A549-CANX-COX4 0 | A549-GM130-SQSTM1 0 | A549-TP53BP1-CLTA 0 | A549-TUBA1B-RELA 0 | HepG2-ACTB-RAB5A 0 | HepG2-CANX-COX4 0 | HepG2-GM130-SQSTM1 0 | HepG2-TP53BP1-CLTA 0 | HepG2-TUBA1B-RELA 0 | WPMY1-ACTB-RAB5A 0 | WPMY1-CANX-COX4 0 | WPMY1-GM130-SQSTM1 0 | WPMY1-TP53BP1-CLTA 0 | WPMY1-TUBA1B-RELA 0

CC(=O)N[C@@H](CC(=O)O)C(=O)N[C@@H](CCC(=O)O)C(=O)O [Spaglumic acid]
inactive: A549-ACTB-RAB5A 0 | A549-CANX-COX4 0 | A549-GM130-SQSTM1 0 | A549-TP53BP1-CLTA 0 | A549-TUBA1B-RELA 0 | HepG2-ACTB-RAB5A 0 | HepG2-CANX-COX4 0 | HepG2-GM130-SQSTM1 0 | HepG2-TP53BP1-CLTA 0 | HepG2-TUBA1B-RELA 0 | WPMY1-ACTB-RAB5A 0 | WPMY1-CANX-COX4 0 | WPMY1-GM130-SQSTM1 0 | WPMY1-TP53BP1-CLTA 0 | WPMY1-TUBA1B-RELA 0

COc1cc(C=O)c([N+](=O)[O-])cc1OC
inactive: A549-ACTB-RAB5A 0 | A549-CANX-COX4 0 | A549-GM130-SQSTM1 0 | A549-TP53BP1-CLTA 0 | A549-TUBA1B-RELA 0 | HepG2-ACTB-RAB5A 0 | HepG2-CANX-COX4 0 | HepG2-GM130-SQSTM1 0 | HepG2-TP53BP1-CLTA 0 | HepG2-TUBA1B-RELA 0 | WPMY1-ACTB-RAB5A 0 | WPMY1-CANX-COX4 0 | WPMY1-GM130-SQSTM1 0 | WPMY1-TP53BP1-CLTA 0 | WPMY1-TUBA1B-RELA 0

O=C(O)[C@H](Cc1c[nH]c2ccccc12)N1C(=O)c2ccccc2C1=O
inactive: A549-ACTB-RAB5A 0 | A549-CANX-COX4 0 | A549-GM130-SQSTM1 0 | A549-TP53BP1-CLTA 0 | A549-TUBA1B-RELA 0 | HepG2-ACTB-RAB5A 0 | HepG2-CANX-COX4 0 | HepG2-GM130-SQSTM1 0 | HepG2-TP53BP1-CLTA 0 | HepG2-TUBA1B-RELA 0 | WPMY1-ACTB-RAB5A 0 | WPMY1-CANX-COX4 0 | WPMY1-GM130-SQSTM1 0 | WPMY1-TP53BP1-CLTA 0 | WPMY1-TUBA1B-RELA 0

CC(=O)OCC[N+](C)(C)C [acetylcholine]
inactive: A549-ACTB-RAB5A 0 | A549-CANX-COX4 0 | A549-GM130-SQSTM1 0 | A549-TP53BP1-CLTA 0 | A549-TUBA1B-RELA 0 | HepG2-ACTB-RAB5A 0 | HepG2-CANX-COX4 0 | HepG2-GM130-SQSTM1 0 | HepG2-TP53BP1-CLTA 0 | HepG2-TUBA1B-RELA 0 | WPMY1-ACTB-RAB5A 0 | WPMY1-CANX-COX4 0 | WPMY1-GM130-SQSTM1 0 | WPMY1-TP53BP1-CLTA 0 | WPMY1-TUBA1B-RELA 0

C[C@](N)(Cc1ccc(O)c(O)c1)C(=O)O [methyldopa]
inactive: A549-ACTB-RAB5A 0 | A549-CANX-COX4 0 | A549-GM130-SQSTM1 0 | A549-TP53BP1-CLTA 0 | A549-TUBA1B-RELA 0 | HepG2-ACTB-RAB5A 0 | HepG2-CANX-COX4 0 | HepG2-GM130-SQSTM1 0 | HepG2-TP53BP1-CLTA 0 | HepG2-TUBA1B-RELA 0 | WPMY1-ACTB-RAB5A 0 | WPMY1-CANX-COX4 0 | WPMY1-GM130-SQSTM1 0 | WPMY1-TP53BP1-CLTA 0 | WPMY1-TUBA1B-RELA 0

COc1c2c(cc3oc(CO)cc(=O)c13)O[C@@H](C(C)(C)O)C2 [Cimifugin]
inactive: A549-ACTB-RAB5A 0 | A549-CANX-COX4 0 | A549-GM130-SQSTM1 0 | A549-TP53BP1-CLTA 0 | A549-TUBA1B-RELA 0 | HepG2-ACTB-RAB5A 0 | HepG2-CANX-COX4 0 | HepG2-GM130-SQSTM1 0 | HepG2-TP53BP1-CLTA 0 | HepG2-TUBA1B-RELA 0 | WPMY1-ACTB-RAB5A 0 | WPMY1-CANX-COX4 0 | WPMY1-GM130-SQSTM1 0 | WPMY1-TP53BP1-CLTA 0 | WPMY1-TUBA1B-RELA 0
